Test results taken from PubChem BioAssay AID1159580 (chemical genetic matrix, 2015).
“And” between values parts separate entries of the source, which are not always exact repeats. Equal values may be shown once. The whole screen tested about 5,500 compounds, of which about 2,000 (36%) were called active. Inconclusive results (about 18%) are left out. No stated cut-off is given here; in the data, active means normalized growth mostly below about 0.91 (no sharp cut-off); inconclusive means no clear call, values can overlap the other calls; inactive means mostly above about 0.92. The list shows a part of the results.

Assay: chemical genetic growth profiling, strain panel (AID 1159580);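 further: tested at 20 µM; growth read once vehicle control cultures reached saturation at 30 °C; 1 = growth at the plate median or of vehicle wells; lower values mean less growth of the strain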
Conditions: S. cerevisiae deletion strains, growth OD

Measured: normalized growth

CCc1ccc(CCOc2ccc(CC3SC(=O)NC3=O)cc2)nc1 (configuration not stated)
inactive: locus YAL013W, strain DEP1, hits give low values 1.01 | locus YAL021C, strain ccr4, hits give low values 1.03 | locus YAL026C, strain drs2, hits give low values 1.01 | locus YAL030W, strain snc1, hits give low values 0.999 | locus YBL061C, strain skt5, hits give low values 1.01 | locus YBR009C, strain hhf1, hits give low values 1 | locus YBR021W, strain FUR4, hits give low values 1 | locus YBR023C, strain chs3, hits give low values 1 | locus YBR171W, strain sec66, hits give low values 1.02 | locus YBR229C, strain ROT2, hits give low values 0.993 | locus YBR231C, strain swc5, hits give low values 0.999 | locus YBR279W, strain paf1, hits give low values 1 | locus YCL011C, strain gbp2, hits give low values 1 | locus YCL016C, strain dcc1, hits give low values 1 | locus YCL029C, strain bik1, hits give low values 0.996 | locus YCL061C, strain MRC1, hits give low values 1.01 | locus YCL069W, strain vba3, hits give low values 1.01 | locus YCR088W, strain abp1, hits give low values 1.01 | locus YDL005C, strain med2, hits give low values 1 | locus YDL035C, strain GPR1, hits give low values 0.983 | locus YDL040C, strain nat1, hits give low values 0.99 | locus YDL074C, strain BRE1, hits give low values 0.974 | locus YDL101C, strain DUN1, hits give low values 1.01 | locus YDL134C, strain PPH21, hits give low values 0.998 | locus YDL185W, strain tfp1, hits give low values 1 | locus YDL192W, strain arf1, hits give low values 0.996 | locus YDR001C, strain nth1, hits give low values 1.01 | locus YDR069C, strain doa4, hits give low values 1.03 | locus YDR101C, strain arx1, hits give low values 0.995 | locus YDR137W, strain rgp1, hits give low values 0.916 | locus YDR150W, strain NUM1, hits give low values 1.01 | locus YDR159W, strain sac3, hits give low values 1.01 | locus YDR162C, strain NBP2, hits give low values 1.02 | locus YDR195W, strain ref2 0.995 | locus YDR297W, strain sur2, hits give low values 1.02 | locus YDR318W, strain mcm21, hits give low values 0.994 | locus YDR334W, strain swr1, hits give low values 1.02 | locus YDR335W, strain msn5, hits give low values 1.02 | locus YDR388W, hits give low values 0.989 | locus YDR392W, strain spt3, hits give low values 1 | locus YDR502C, strain sam2, hits give low values 0.994 | locus YEL003W, strain gim4, hits give low values 1.02 | locus YEL037C, strain rad23, hits give low values 1.01 | locus YEL061C, strain CIN8 (second series), hits give low values 1 | locus YEL061C, strain CIN8, hits give low values 1.02 | locus YER015W, strain faa2, hits give low values 1.01 | locus YER016W, strain bim1, hits give low values 1.01 | locus YER110C, hits give low values 0.997 | locus YER111C, strain swi4, hits give low values 1 | locus YER155C, strain BEM2 (second series), hits give low values 1.05 | locus YER155C, strain BEM2, hits give low values 0.995 | locus YER167W, strain BCK2, hits give low values 1 | locus YFR010W, strain ubp6, hits give low values 1.02 | locus YGL078C, strain dbp3, hits give low values 0.988 | locus YGL086W, strain mad1, hits give low values 0.996 | locus YGL167C, strain pmr1, hits give low values 1 | locus YGL173C, strain kem1, hits give low values 1.02 | locus YGL227W, strain vid30, hits give low values 0.995 | locus YGL240W, strain doc1, hits give low values 1.02 | locus YGL248W, strain PDE1, hits give low values 0.999 | locus YGL253W, strain hxk2, hits give low values 0.993 | locus YGR078C, strain PAC10, hits give low values 1.06 | locus YGR135W, strain pre9, hits give low values 0.993 | locus YGR229C, strain SMI1, hits give low values 1.01 | locus YGR252W, strain gcn5, hits give low values 0.946 | locus YHR013C, strain ard1, hits give low values 1.03 | locus YHR027C, strain rpn1, hits give low values 1.02 | locus YHR030C, strain SLT2, hits give low values 1 and 0.969 | locus YHR079C, strain IRE1 (second series), hits give low values 0.993 | locus YHR079C, strain IRE1, hits give low values 0.959 | locus YHR094C, strain hxt1, hits give low values 0.988 | locus YHR129C, strain ARP1, hits give low values 0.999 | locus YHR142W, strain chs7, hits give low values 1.01 | locus YHR200W, strain rpn10, hits give low values 0.995 | locus YIL066C, strain RNR3, hits give low values 1.01 | locus YIL073C, strain SPO22, hits give low values 1.05 | locus YIL125W, strain kgd1, hits give low values 0.988 | locus YIR030C, strain dcg1, hits give low values 0.994 | locus YJL092W, strain hpr5, hits give low values 1 | locus YJL095W, strain BCK1 (second series), hits give low values 0.998 | locus YJL095W, strain BCK1, hits give low values 0.979 and 1.01 | locus YJL115W, strain asf1, hits give low values 1 | locus YJL129C, strain trk1, hits give low values 1.02 | locus YJL134W, strain LCB3, hits give low values 1 | locus YJL154C, strain vps35, hits give low values 1.02 | locus YJL164C, strain tpk1, hits give low values 0.991 | locus YJL166W, strain qcr8, hits give low values 1.02 | locus YJL168C, strain set2, hits give low values 0.99 | locus YJL187C, strain SWE1 (second series), hits give low values 1.01 | locus YJL187C, strain SWE1, hits give low values 1.01 | locus YJR043C, strain POL32, hits give low values 0.991 | locus YJR066W, strain TOR1, hits give low values 0.942
